Data on twelve compounds can be found in PubChem BioAssay (NCATS).

The nature of test [1]: qHTS Assay for Lipid Storage Modulators (AID 1519; calls by dose curve; for activity change, negative = inhibition: % is set by controls: 0 for no effect and ±100 for the full control effect). The settings on record: Drosophila S3 cells, BODIPY lipid droplet/cell ratio, laser cytometry, cells loaded with oleic acid. In outline: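 Cells seeded at 5,000 per well were treated with compounds over a concentration series and loaded with oleic acid (400 uM, as added). Lipid droplet fluorescence (488 nm excitation, 500-530 nm channel) was read by laser-scanning cytometry and normalized to 20 uM Triacsin C.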

Test [2] has as its target Ubiquitin carboxyl-terminal hydrolase 1 (Homo sapiens) (UniProt O94782). Briefly: Inhibitors of USP1/UAF1: Pilot qHTS (AID 504865).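 Note: rhodamine fluorescence freed from ubiquitin-rhodamine substrate followed over time; top concentration of the series differs between compounds; % is set by controls: 0 for no effect and ±100 for the full control effect; nearly all actives have a fitted effect of over 35% in size.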 In outline: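 USP1/UAF1 complex (1nM) preincubated with compound 15 min at room temperature, then Ub-Rho substrate (150nM final) added. Fluorescence read kinetically at 480/540 nm, 6 reads every 60 seconds. Buffer: 50mM HEPES pH 7.8, 0.5mM EDTA, 0.1 mg/ml BSA, 1mM TCEP, 0.01% Tween-20.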

Test [3] has as its target Luciferin 4-monooxygenase (Photinus pyralis) (UniProt P08659). Briefly: Biochemical firefly luciferase enzyme assay for NPC (AID 624030).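 Note: purified P. pyralis luciferase at 10 nM with luciferin and ATP substrate; 0% = DMSO and -100% = full luciferase inhibition by PTC124 control; nearly all actives have a fitted effect of over 70% in size.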 The gist of the method: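 Counter-screen for direct inhibition of the luciferase enzyme by approved-drug library compounds, run at 10 nM enzyme in 50 mM Tris acetate (final). Luminescence was read within 5 min of enzyme-buffer addition and normalized to PTC124 versus DMSO (0%).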

Test [4] can be described thus: qHTS profiling for inhibitors of Plasmodium falciparum proliferation (AID 504749). Note: nearly all actives have a fitted effect of over 60% in size. Note: potency is the fitted concentration of half-maximal effect. The conditions noted are these: P. falciparum in erythrocytes, SYBR Green DNA, 72 h. In outline:
(§1)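 Fluorescence of SYBR Green-bound parasite DNA, read at 485/535 nm, served as the growth measure. Infected erythrocytes were cultured with compound 72 h; artemisinin (0.29 uM) and DMSO wells defined the normalization range.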

Another test concerns 3D7. The description is as above. The conditions noted are these: P. falciparum in erythrocytes, SYBR Green DNA, 72 h; series mostly up to 28.7 µM. The gist of the method:
as §1

In the next test the test system is C2A. The test is described as above. The conditions noted are these: P. falciparum in erythrocytes, SYBR Green DNA, 72 h; series mostly up to 28.7 µM. In outline:
as §1

In the next test the test system is CP211. Described as above. The settings on record: P. falciparum in erythrocytes, SYBR Green DNA, 72 h; series mostly up to 28.7 µM. The gist of the method:
as §1

The test system of the next test is CP217. The test is described as above. The conditions noted are these: P. falciparum in erythrocytes, SYBR Green DNA, 72 h; series mostly up to 28.7 µM. The gist of the method:
as §1

The next test concerns CP252. Described as above. The conditions noted are these: P. falciparum in erythrocytes, SYBR Green DNA, 72 h; series mostly up to 12.8 µM. The gist of the method:
as §1

The test system of another test is CP262. Described as above. The settings on record: P. falciparum in erythrocytes, SYBR Green DNA, 72 h; series mostly up to 28.7 µM. The gist of the method:
as §1

The next test concerns ECU. Described as above. The settings on record: P. falciparum in erythrocytes, SYBR Green DNA, 72 h; series mostly up to 28.7 µM. In outline: as §1
Another test relates to CP286. The description is as above. The settings on record: P. falciparum in erythrocytes, SYBR Green DNA, 72 h; series mostly up to 28.7 µM. In outline: as §1
Where [5] appears, read: measured here: cell count channel max response.
Where [6] appears, read: measured here: lipid channel max response.

Inconclusive results are not listed. The source made the active and inactive calls. Unless noted, calls come from the whole dose curve; as a rule, active = well fitted inhibition curve with a large enough effect; inconclusive = small, poorly fitted or top-dose-only effect; inactive = flat fitted curve, though single readings scatter.

Luciferin 4-monooxygenase (Photinus pyralis), sequence (P08659 whole entry, looked up): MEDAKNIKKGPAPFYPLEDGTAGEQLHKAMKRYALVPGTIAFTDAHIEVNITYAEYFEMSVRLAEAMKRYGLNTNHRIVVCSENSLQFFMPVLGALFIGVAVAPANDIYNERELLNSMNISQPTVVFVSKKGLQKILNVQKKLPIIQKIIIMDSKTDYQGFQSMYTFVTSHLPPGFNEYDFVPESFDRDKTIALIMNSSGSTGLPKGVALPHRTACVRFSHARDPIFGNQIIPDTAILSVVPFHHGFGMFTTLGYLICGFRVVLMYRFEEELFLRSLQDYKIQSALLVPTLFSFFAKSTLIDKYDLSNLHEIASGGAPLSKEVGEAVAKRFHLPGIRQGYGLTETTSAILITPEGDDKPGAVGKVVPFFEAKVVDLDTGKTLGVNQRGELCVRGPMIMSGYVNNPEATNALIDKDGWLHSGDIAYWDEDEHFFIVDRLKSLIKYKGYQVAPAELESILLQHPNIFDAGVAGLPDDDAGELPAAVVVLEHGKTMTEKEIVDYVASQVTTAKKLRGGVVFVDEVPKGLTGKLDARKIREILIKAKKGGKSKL
Ubiquitin carboxyl-terminal hydrolase 1 (Homo sapiens), sequence (O94782 whole entry, looked up): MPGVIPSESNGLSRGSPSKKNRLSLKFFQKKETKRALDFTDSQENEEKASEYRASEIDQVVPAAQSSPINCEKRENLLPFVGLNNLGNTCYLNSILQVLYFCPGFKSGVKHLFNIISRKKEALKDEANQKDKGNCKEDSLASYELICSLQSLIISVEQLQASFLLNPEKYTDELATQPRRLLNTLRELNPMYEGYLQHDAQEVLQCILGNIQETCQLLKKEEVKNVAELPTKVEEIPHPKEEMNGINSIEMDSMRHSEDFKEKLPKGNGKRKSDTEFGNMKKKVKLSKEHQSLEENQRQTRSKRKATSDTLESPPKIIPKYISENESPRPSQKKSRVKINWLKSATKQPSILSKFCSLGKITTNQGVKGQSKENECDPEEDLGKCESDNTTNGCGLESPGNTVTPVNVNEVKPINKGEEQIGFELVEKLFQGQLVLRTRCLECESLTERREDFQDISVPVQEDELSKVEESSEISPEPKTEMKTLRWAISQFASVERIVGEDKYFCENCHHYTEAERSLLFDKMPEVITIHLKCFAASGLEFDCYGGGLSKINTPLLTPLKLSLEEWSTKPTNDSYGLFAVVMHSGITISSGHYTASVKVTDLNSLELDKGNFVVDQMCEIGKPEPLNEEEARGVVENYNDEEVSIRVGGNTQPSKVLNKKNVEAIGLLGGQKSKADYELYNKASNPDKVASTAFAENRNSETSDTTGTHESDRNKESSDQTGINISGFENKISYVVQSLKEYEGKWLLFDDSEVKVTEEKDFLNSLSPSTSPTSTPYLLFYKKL

Regarding `O=C1CC2OCC=C3CN4CC[C@]56c7ccccc7N1[C@H]5[C@H]2C3C[C@H]46` (stereo partly drawn), the activity change, negative = inhibition in test [1] (at 57.5 µM (top of the series)) was 9.09% (inactive). For the same compound, the results for the max response in test [1] (setting [5]) and in [1] (setting [6]) were 14.5% and 20.7%, respectively. In [2], the Potency entry is “inactive”.
The like results for `CC(C)(C)C(=O)C(Oc1ccc(Cl)cc1)n1cncn1` (stereo not drawn) were, in that order, 7.2% (inactive), 5.9%, 16.7% and “inactive”.
For `CC(C)Nc1nc(Cl)nc(NC(C)C)n1`, in that order: 3.35% (inactive), 5.6%, 10.8% and “inactive”.
The like results for `CCS(=O)CCSP(=O)(OC)OC` (stereo not drawn) were, in that order, -0.0729% (inactive), 0.72%, 3.47% and “inactive”.
`CC(C)(C)[C@]1(O)C[C@@H]2OC(=O)C[C@@]23C(=O)O[C@@H]2OC(=O)[C@H](O)[C@]213`: the activity change, negative = inhibition in [1] (at 57.5 µM (top of the series)) is 3.73% (inactive). For the same compound, the max response in [1] (setting [5]) was found to be 5.67%; in test [1] (setting [6]) it was 8.55%. The Potency result in test [2] is “inactive”.
Turning to `CCC(=O)Nc1ccc(Cl)c(Cl)c1`, the activity change, negative = inhibition in test [1] (at 57.5 µM (top of the series)) was 7.8% (inactive). For the same compound, the max response in [1] (setting [5]) was 9.78%; in test [1] (setting [6]), 21.3%. Besides, in [2], the Potency entry is “inactive”.
In the case of `CCC(C)C1O[C@]2(C=CC1C)CC1CC(C/C=C(\C)[C@H](OC3CC(OC)C(O[C@H]4CC(OC)[C@@H](O)C(C)O4)C(C)O3)[C@@H](C)/C=C/C=C3\COC4C(O)C(C)=C[C@H](C(=O)O1)[C@@]34O)O2` (stereo partly drawn), in [1] (at 57.5 µM (top of the series)), the activity change, negative = inhibition was -5.38% (inactive). In addition, the max response in test [1] (setting [5]) was -1.86%; in test [1] (setting [6]) it was -6.99%. Further, the Potency result (in test [3]; in the test on CP262) was “inactive” each time. The Potency in test [4] (parasite line A) is 4.47 µM (active); in [4] (parasite line B) it was 8.91 µM (active); with 3D7, 11.2 µM (active); in the test on C2A it was 12.6 µM (active); in the test on CP211, 12 µM (active); with CP217, 10 µM (active). Moreover, the values for the Potency in the test with CP252 and in the test with ECU were 11.2 µM (active) and 8.91 µM (active), respectively.
For `CC1CC[C@@]2(NC1)O[C@@H]1C[C@H]3C4CC=C5C[C@@H](O)CC[C@]5(C)C4CC[C@]3(C)[C@H]1[C@@H]2C` (stereo partly drawn), the activity change, negative = inhibition in test [1] (at 57.5 µM (top of the series)) is 7.46% (inactive). For the same compound, the max response in test [1] (setting [5]) was -0.557%; in test [1] (setting [6]), 6.71%. Besides, the Potency result in [2] is “inactive”.
Consider `O=C1C=C2C=CC3C[C@@]2(O1)C1CCCCN31` (stereo partly drawn), for which, in test [1] (at 57.5 µM (top of the series)), the activity change, negative = inhibition is 4.29% (inactive). The values for the max response in test [1] (setting [5]) and in test [1] (setting [6]) were 5.82% and 10.8%, respectively. In addition, the Potency result in test [2] and in test [3] was “inactive” in each case. Besides, the Potency in test [4] (parasite line A) was 11.2 µM (active); in test [4] (parasite line B), 8.91 µM (active); in the test on 3D7, 12.6 µM (active); in the test with C2A, 12.6 µM (active); in the test with CP211, 13.5 µM (active); in the test with CP217 it was 8.91 µM (active). Also, the Potency in the test with CP252 was 11.2 µM (active); in the test with CP262, 13.5 µM (active); in the test with CP286, 11.2 µM (active); in the test on ECU, 11.2 µM (active).
`C[C@]1(C(=O)O)CCC[C@]2(C)c3cc(O)ccc3CC[C@@H]12`: in test [1] (at 57.5 µM (top of the series)), the activity change, negative = inhibition is -6.36% (inactive). For the same compound, the max response in test [1] (setting [5]) was -21.1%; in [1] (setting [6]), -24.8%. Moreover, in test [2], the Potency result is “inactive”.
As for `COc1cc2c(c(OC)c1OC)-c1ccc(OC)c(=O)cc1[C@H](NC(C)=O)CC2`, the activity change, negative = inhibition in [1] (at 25.7 µM (top of the series)) is -7.92% (inactive). In addition, the results for the max response in test [1] (setting [5]) and in [1] (setting [6]) were -13.6% and -22.5%, respectively. In addition, the Potency result in test [2] was “inactive”.
As for `C=CC1CN2CCC1CC2C(OC(=O)OCC)c1ccnc2ccc(OC)cc12` (stereo not drawn), the activity change, negative = inhibition in [1] (at 57.5 µM (top of the series)) was 5.87% (inactive). In addition, the max response in [1] (setting [5]) is 0.936%; in test [1] (setting [6]), 9.58%. The Potency result in test [2] and in [3] was “inactive” throughout. For the same compound, the Potency in test [4] (parasite line A) was 1.58 µM (active); in test [4] (parasite line B) it was 2.24 µM (active); in the test on 3D7, 2.51 µM (active); in the test on CP211, 15.1 µM (active); with CP217, 7.94 µM (active); in the test with CP252 it was 8.91 µM (active). Further, the Potency is 6.01 µM (active) in the test with CP262, 5.01 µM (active) in the test on CP286 and 3.98 µM (active) in the test on ECU.
